# Assay results taken from PubChem BioAssay (NCATS).
# Records with an inconclusive call do not appear. A call without a number means that no potency is given here. The source made the active and inactive calls. Unless noted, the rule behind the calls is not given here.
# Assays:
# [1] = qHTS profiling of the MIPE4 collection as inhibitors of Plasmodium falciparum (3D7) proliferation (AID 743344); conditions: P. falciparum 3D7 in erythrocytes, SYBR Green DNA fluorescence, 72 h; at 28.5 µM unless noted
# Outline: (§1)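 Parasite DNA was quantified by SYBR Green I fluorescence (ex 485, em 535 nm) after overnight lysis in saponin/Triton buffer at room temperature. Cultures at 0.3% parasitemia and 2.5% hematocrit were first exposed to compound for 72 h at 37 C; signals were normalised to artemisinin (0.29 uM) and vehicle wells.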
# [2] = qHTS profiling of the MIPE4 collection as inhibitors of Plasmodium falciparum (DD2) proliferation (AID 743345); conditions: P. falciparum Dd2 in erythrocytes, SYBR Green DNA, 72 h; at 28.5 µM unless noted
# Outline: as §1
# [3] = qHTS profiling of the MIPE4 collection as inhibitors of Plasmodium falciparum (HB3) proliferation (AID 743347); conditions: P. falciparum HB3 in erythrocytes, SYBR Green DNA, 72 h; at 28.5 µM unless noted
# Outline: as §1
# [4] = qHTS for Inhibitors of the Functional Ribonucleoprotein Complex (vRNP) of Lassa (LASV) Arenavirus: LASV Primary Screen - GLuc reporter signal (AID 1347082; calls by dose curve; tested in HEK293 reporter line; note: nearly all actives have a fitted effect of over 60% in size)
# [5] = qHTS for Inhibitors of the Functional Ribonucleoprotein Complex (vRNP) of Lassa (LASV) Arenavirus: Viability assay - alamar blue signal for LASV Primary Screen (AID 1347083; calls by dose curve; tested in HEK293 reporter line; note: nearly all actives have a fitted effect of over 80% in size; note: potency is the fitted concentration of half-maximal effect)
# [6] = qHTS for Inhibitors of the Functional Ribonucleoprotein Complex (vRNP) of Lymphocytic Choriomeningitis Arenaviruses (LCMV): Viability assay - alamar blue signal for LCMV Primary Screen (AID 1347085; calls by dose curve; tested in HEK293 reporter line; note: nearly all actives have a fitted effect of over 80% in size; note: potency is the fitted concentration of half-maximal effect)
# [7] = target: Nucleoprotein (Lymphocytic choriomeningitis virus (strain Armstrong)) (UniProt P09992); test: qHTS for Inhibitors of the Functional Ribonucleoprotein Complex (vRNP) of Lymphocytic Choriomeningitis Arenaviruses (LCMV): LCMV Primary Screen - GLuc reporter signal (AID 1347086; calls by dose curve; note: nearly all actives have a fitted effect of over 70% in size)
# [8] = target: Alpha-galactosidase (Coffea arabica) (UniProt Q42656); test: Counterscreen for Glucocerebrosidase Inhibitors: qHTS Assay for Coffee Bean alpha-Galactosidase at pH 4.5 (AID 957; active = well fitted curve in the direction sought with a large enough effect; an effect the other way counts as inactive or inconclusive)
# Outline: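 Fluorogenic qHTS at pH 4.5 (citrate buffer with Tween-20): 2 nM enzyme, 80 uM 4-MU-alpha-galactoside substrate, compound titrated 0.7 nM to 77 uM, 20 min room temperature. Glycine/NaOH stop; 4-MU read Ex 365/Em 440; Hill-equation AC50 against no-enzyme and enzyme controls.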
# [9] = target: Alpha-galactosidase (Coffea arabica) (UniProt Q42656); test: Counterscreen for Glucocerebrosidase Inhibitors: qHTS Assay for Coffee Bean alpha-Galactosidase at pH 5.9 (AID 998; active = well fitted curve in the direction sought with a large enough effect; an effect the other way counts as inactive or inconclusive)
# Outline: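 Enzyme 2 nM + cpd (0.7 nM–77 uM titration) + 4-MU-alpha-Gal 80 uM, pH 5.9 citrate/Tween-20, RT 20 min, NaOH/glycine stop pH 10, fluor 365/440. Normalized to no-enzyme and full-activity controls; Hill-fit AC50.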
# [10] = qHTS profiling of the MIPE4 collection as inhibitors of Plasmodium falciparum (DD2) proliferation (Rep 2) (AID 743346); conditions: P. falciparum Dd2 in erythrocytes, SYBR Green DNA, 72 h; at 28.5 µM unless noted
# Outline: as §1
# [11] = Validation screen for inhibitors of Lassa infection (AID 463096; calls by dose curve)
# [12] = Inducers of the Endoplasmic Reticulum Stress Response (ERSR) in human glioma: Validation (AID 504836; active = well fitted curve in the direction sought with a large enough effect; an effect the other way counts as inactive or inconclusive)
# Outline: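 Stably transfected U87-MG glioma cells carrying a GRP78-based luciferase sensor; 16 h compound incubation. Luminescence end-point read 10 min after Bright-Glo addition at room temperature.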
# [13] = Cytotoxicity counterscreen for inhibitors of SARS-CoV-2 cell entry (AID 1645845; calls by dose curve; note: nearly all actives have a fitted effect of over 50% in size)
# Outline: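 Counterscreen run in the same HEK293-ACE2 line as the pseudotyped-particle entry assay, without particles. Viability after 48 h at 37 C was read as ATP luminescence, scaled between cell-containing and cell-free wells.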
# [14] = Primary qHTS to identify inhibitors of SARS-CoV-2 cell entry (AID 1645846; calls by dose curve; note: nearly all actives have a fitted effect of over 45% in size); conditions: activity change, negative = inhibition: at 57.1 µM (top of the series) unless noted
# Outline: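 HEK293-ACE2 (Expi293F, stable hACE2), 1500 cells/well, o/n 37C; cpd 23 nL pin, 1 h; MLV-PP w/ SARS-CoV-2-S (Wuhan-Hu-1, Δ19 C-term); 48 h 37C; Bright-Glo luminescence; normalized vs S-PP and bald PP.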
# [15] = target: Cytochrome P450 3A4 (Homo sapiens) (UniProt P08684); test: qHTS Assay for Inhibitors and Substrates of Cytochrome P450 3A4 (AID 884; active = well fitted curve in the direction sought with a large enough effect; an effect the other way counts as inactive or inconclusive; note: potency is the fitted concentration of half-maximal effect; nearly all actives have a fitted effect of over 50% in size)
# Outline: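 Luminescent readout of luciferin produced by CYP3A4 (20 nM) dealkylation of Luciferin-PPXE, 25 uM (its KM). NADPH-driven reaction ran 60 min at RT after 10 min compound preincubation; data scaled to 57 uM ketoconazole as 100% inhibition.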
# [16] = target: Cytochrome P450 2C19 (Homo sapiens) (UniProt P33261); test: qHTS Assay for Inhibitors and Substrates of Cytochrome P450 2C19 (AID 899; active = well fitted curve in the direction sought with a large enough effect; an effect the other way counts as inactive or inconclusive; note: potency is the fitted concentration of half-maximal effect; nearly all actives have a fitted effect of over 60% in size)
# Outline: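 5 nM human CYP2C19 with 10uM Luciferin-H EGE (at KM) in 50mM KPO4, compound preincubated 10 min at 37C, then NADPH regeneration for 60 min at 37C. Luciferin read by luminescence after detection reagent; normalized to 57uM ketoconazole as full inhibition.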
# Sequence of Alpha-galactosidase (Coffea arabica) (Q42656 whole entry, looked up): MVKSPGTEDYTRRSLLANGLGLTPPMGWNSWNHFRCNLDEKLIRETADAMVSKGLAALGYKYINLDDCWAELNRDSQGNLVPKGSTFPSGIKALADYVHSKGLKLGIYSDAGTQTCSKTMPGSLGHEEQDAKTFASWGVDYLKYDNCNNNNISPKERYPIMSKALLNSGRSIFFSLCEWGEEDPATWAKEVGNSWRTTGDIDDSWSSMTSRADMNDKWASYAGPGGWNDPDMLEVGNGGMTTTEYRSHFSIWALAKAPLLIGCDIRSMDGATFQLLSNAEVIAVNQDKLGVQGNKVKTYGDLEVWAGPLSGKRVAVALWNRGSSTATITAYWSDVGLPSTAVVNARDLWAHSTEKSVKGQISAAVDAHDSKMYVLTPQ
# Sequence of Nucleoprotein (Lymphocytic choriomeningitis virus (strain Armstrong)) (P09992 whole entry, looked up): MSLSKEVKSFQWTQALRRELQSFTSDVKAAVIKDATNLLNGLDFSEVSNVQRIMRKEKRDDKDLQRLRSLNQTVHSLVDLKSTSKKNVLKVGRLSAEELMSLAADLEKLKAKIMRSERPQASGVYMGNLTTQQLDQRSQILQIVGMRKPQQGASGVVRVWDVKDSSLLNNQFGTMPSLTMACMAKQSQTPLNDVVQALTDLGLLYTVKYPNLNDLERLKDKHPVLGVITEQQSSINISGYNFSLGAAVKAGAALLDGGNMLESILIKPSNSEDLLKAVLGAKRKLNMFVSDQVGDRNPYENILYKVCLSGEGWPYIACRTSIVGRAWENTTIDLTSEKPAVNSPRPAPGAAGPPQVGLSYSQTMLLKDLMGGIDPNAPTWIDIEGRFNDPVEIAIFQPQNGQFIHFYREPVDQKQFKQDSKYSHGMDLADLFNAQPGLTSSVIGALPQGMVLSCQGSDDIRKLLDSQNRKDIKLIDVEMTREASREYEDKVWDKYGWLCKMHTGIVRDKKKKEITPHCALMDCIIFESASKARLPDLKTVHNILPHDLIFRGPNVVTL
# Sequence of Cytochrome P450 2C19 (Homo sapiens) (P33261 whole entry, looked up): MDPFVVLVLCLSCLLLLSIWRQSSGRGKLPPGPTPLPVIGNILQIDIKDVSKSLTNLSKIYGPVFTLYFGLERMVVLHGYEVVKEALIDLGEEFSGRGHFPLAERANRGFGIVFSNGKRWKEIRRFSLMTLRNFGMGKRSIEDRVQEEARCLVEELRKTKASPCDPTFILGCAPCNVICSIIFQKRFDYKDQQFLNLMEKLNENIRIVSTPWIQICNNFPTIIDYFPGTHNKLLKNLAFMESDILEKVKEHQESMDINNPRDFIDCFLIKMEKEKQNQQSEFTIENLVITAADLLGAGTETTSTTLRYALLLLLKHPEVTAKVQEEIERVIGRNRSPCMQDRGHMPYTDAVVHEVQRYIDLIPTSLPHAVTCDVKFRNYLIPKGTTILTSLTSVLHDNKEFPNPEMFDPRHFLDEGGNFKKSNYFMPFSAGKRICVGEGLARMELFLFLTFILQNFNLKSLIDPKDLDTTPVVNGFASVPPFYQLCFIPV
# Sequence of Cytochrome P450 3A4 (Homo sapiens) (P08684 whole entry, looked up): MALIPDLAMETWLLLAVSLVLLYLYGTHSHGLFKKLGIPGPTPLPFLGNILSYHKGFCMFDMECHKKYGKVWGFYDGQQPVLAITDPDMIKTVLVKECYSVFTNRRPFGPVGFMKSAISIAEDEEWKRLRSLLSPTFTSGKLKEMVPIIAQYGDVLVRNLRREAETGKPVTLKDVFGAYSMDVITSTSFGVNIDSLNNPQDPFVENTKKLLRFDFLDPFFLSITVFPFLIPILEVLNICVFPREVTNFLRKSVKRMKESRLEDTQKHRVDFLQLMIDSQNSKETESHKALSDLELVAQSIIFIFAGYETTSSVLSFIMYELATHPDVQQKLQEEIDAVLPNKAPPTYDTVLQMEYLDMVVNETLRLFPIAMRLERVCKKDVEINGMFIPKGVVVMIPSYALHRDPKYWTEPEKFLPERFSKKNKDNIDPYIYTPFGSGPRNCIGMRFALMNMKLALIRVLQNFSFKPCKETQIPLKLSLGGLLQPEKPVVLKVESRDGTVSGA
smiles,measurement,setting,value
C[C@H](CCC(=O)O)[C@H]1CC[C@H]2[C@@H]3[C@H](O)C[C@@H]4C[C@H](O)CC[C@]4(C)[C@@H]3CC[C@]12C,"parasite growth, % of DMSO control",[1],59.3%
same,"parasite growth remaining, % of DMSO control (lower = more inhibition)",[2],92.9%
same,"growth, % of control",[3],81.3%
same,Potency,[4],inactive
same,Potency,[5],inactive
same,Potency,[6],inactive
same,Potency,[7],inactive
N#C/C(=C\c1ccc(O)c(O)c1)C(=O)NCCc1ccccc1,outcome,[8],inactive
same,outcome,[9],inactive
same,Potency,[4],inactive
same,Potency,[5],inactive
same,Potency,[6],inactive
same,Potency,[7],inactive
C=C1C[C@@]2(O)O[C@@]3(C[C@H]2C(C)C)[C@H](C)CC[C@H]13,"parasite growth, % of DMSO control",[1],70.7%
same,"parasite growth remaining, % of DMSO control (lower = more inhibition)",[2],75.7%
same,"parasite growth, % of control (lower = inhibition)",[10],48.2%
same,"growth, % of control",[3],68.4%
same,Potency,[4],inactive
same,Potency,[5],inactive
same,Potency,[6],inactive
same,Potency,[7],inactive
COc1cc(CNC(=O)CCCCC=CC(C)C)ccc1O,"parasite growth, % of DMSO control",[1],92.4%
same,"parasite growth remaining, % of DMSO control (lower = more inhibition)",[2],103%
same,"growth, % of control",[3],105%
same,Potency,[4],inactive
same,Potency,[5],inactive
same,Potency,[6],inactive
same,Potency,[7],inactive
C[C@H](CCC(=O)O)[C@H]1CCC2C3CC[C@@H]4C[C@H](O)CC[C@]4(C)C3CC[C@@]21C (some centres not stated),"parasite growth, % of DMSO control",[1],97.3%
same,"parasite growth, % of control (lower = inhibition)",[10],65%
same,Potency,[4],inactive
same,Potency,[5],inactive
same,Potency,[6],inactive
same,Potency,[7],inactive
CN1CCC2(CCN3CCc4c(oc5ccccc45)C3C2)N(C)C1=O (configuration not stated),Potency,[11],inactive
same,outcome,[12],inactive
same,Potency,[4],inactive
same,Potency,[5],inactive
same,Potency,[6],inactive
NC(=O)c1noc([C@H](CCCC2CCCCC2)CC(=O)NO)n1,Potency,[4],inactive
same,Potency,[5],inactive
same,Potency,[6],inactive
same,Potency,[13],inactive
same,"activity change, negative = inhibition",[14],-13.6%
C[C@@H](c1ncncc1F)[C@](O)(Cn1cncn1)c1ccc(F)cc1F,"parasite growth, % of DMSO control",[1],65.8%
same,"parasite growth remaining, % of DMSO control (lower = more inhibition)",[2],104%
same,"parasite growth, % of control (lower = inhibition)",[10],115%
same,"growth, % of control",[3],94.6%
same,Potency,[4],inactive
same,Potency,[5],inactive
same,Potency,[6],inactive
same,Potency,[7],inactive
COc1cc(C[C@@H](CO)[C@H](CO)Cc2ccc(O)c(OC)c2)ccc1O,Potency,[4],inactive
same,Potency,[5],1.72 µM (active)
same,Potency,[6],2.73 µM (active)
same,Potency,[13],inactive
same,Potency,[14],inactive
Nc1nc(OCc2ccccc2)c2[nH]cnc2n1,Potency,[15],7.94 µM (active)
same,Potency,[16],6.31 µM (active)
same,outcome,[8],inactive
same,outcome,[9],inactive
same,Potency,[11],inactive
same,outcome,[12],inactive
same,"parasite growth, % of DMSO control",[1],83.5%
same,"parasite growth remaining, % of DMSO control (lower = more inhibition)",[2],103%
same,"growth, % of control",[3],44%
same,Potency,[4],inactive
same,Potency,[5],inactive
same,Potency,[6],17.2 µM (active)
same,Potency,[13],inactive
same,Potency,[14],inactive
CC=C1C2C=C(C)CC1(N)c1ccc(=O)[nH]c1C2 (configuration not stated),"parasite growth, % of control (lower = inhibition)",[10],79.2%
same,"growth, % of control",[3],103%
same,Potency,[4],inactive
same,Potency,[5],inactive
same,Potency,[6],inactive
same,Potency,[7],inactive
